# Assay results reported in PubChem BioAssay.
# Several values for one entry are separate records, joined by “and”; a condition that tells them apart may be missing. Equal entries are not always repeated. Activity calls are given as the source filed them. Unless noted, no stated cut-off is given here; in the data, active means inhibition above about 80%; inactive means the rest.
# Tests used:
# [1] = UWB1.289 ovarian carcinoma cell growth inhibition, synergistic combos for chromothripsis tumors, BGB or cisplatin combos (AID 1671456); conditions: UWB1.289 ovarian carcinoma cells, stronger effect = higher value;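 further: cells exposed to compound for four days; 0% = vehicle DMSO and 100% = killing by high DMSO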
# [2] = LFS_MB_2R medulloblastoma cell growth inhibition, synergistic combos for chromothripsis tumors, cisplatin combos (AID 1671457); conditions: LFS_MB_2R medulloblastoma cells, stronger effect = higher value;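 further: cells exposed to compound for four days before readout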
# [3] = MDA-MB-436 breast carcinoma cell growth inhibition, synergistic combos for chromothripsis tumors, BGB or cisplatin combos (AID 1671458; call rule not given here;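 further: cells exposed for 96 hours; 0% = vehicle DMSO and 100% = killing by high DMSO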); conditions: MDA-MB-436 breast carcinoma growth inhibition, drug combinations, stronger effect = higher value
# [4] = UWB1.289_BRCA1 ovarian cancer growth, cell-based, BGB or cisplatin combinations (AID 1671459); conditions: UWB1.289 BRCA1 ovarian carcinoma, drug combinations, stronger effect = higher value
# [5] = human astrocyte viability loss, single and combined drugs, cytotoxicity control for chromothriptic childhood tumor combination screen, cell-based, BGB or cisplatin IC20 combos (AID 1671460); conditions: Human astrocytes, drug combinations, stronger effect = higher value;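 further: cells exposed to compounds for 96 hours before viability readout; 0% = vehicle and 100% = killing control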
# [6] = growth inhibition of BT084 medulloblastoma cells, cell-based, ICGC_MB145, cisplatin and BGB IC40 combos (AID 1671461); conditions: drug combinations, stronger effect = higher value;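 further: cells exposed to drugs for 96 hours; 0% = vehicle DMSO and 100% = high DMSO full killing control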
# [7] = growth inhibition of RCMB18 medulloblastoma cells, cell-based, cisplatin and BGB IC40 combos (AID 1671462); conditions: stronger effect = higher value;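 further: cells exposed to compound for four days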
# [8] = growth inhibition of CRL1545 osteosarcoma cells, cell-based, cisplatin and BGB IC20 combos (AID 1671464); conditions: stronger effect = higher value;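 further: cells exposed to compound for 96 hours before readout; 0% = vehicle DMSO and 100% = high DMSO killing control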
# [9] = measured here: combination with cisplatin, at 0.5 µM
compound,measurement,setting,value
CCn1cc(C(=O)O)c(=O)c2cc(F)c(N3CCNCC3)nc21,inhibition,[1]; at 0.5 µM,-10.7% (inactive) and 1.4% (inactive)
same,inhibition,"[1]; measured here: inhibition with BGB combination, at 0.05 µM",-29.8% and -21.6%
same,inhibition,"[1]; measured here: inhibition with cisplatin combination, at 0.05 µM",-19.7% and -11.2%
same,inhibition,[2]; at 0.5 µM,-18.7% (inactive) and -16.6% (inactive)
same,inhibition,[2]; [9],-8.22% and -12.2%
same,inhibition,"[2]; measured here: combination with cisplatin, at 5 µM",-10.3% and -8.58%
same,inhibition,[3]; at 0.5 µM,-9.05% (inactive) and -13.8% (inactive)
same,inhibition,"[3]; measured here: BGB combination, at 0.5 µM",-10.2% and -4.34%
same,inhibition,"[3]; measured here: BGB combination, at 5 µM",-20.2% and -12.6%
same,inhibition,"[3]; measured here: cisplatin combination, at 0.5 µM",-12.3% and -35.3%
same,inhibition,"[3]; measured here: cisplatin combination, at 5 µM",-9.88% and -14.8%
same,inhibition,"[4]; BGB combination, concentration series, at 5 µM",-1.06% and 7.56%
same,inhibition,[4]; at 0.5 µM,-12.5% (inactive) and 3.88% (inactive)
same,inhibition,"[4]; cisplatin combination, concentration series, at 5 µM",0.876% and 19.6%
same,inhibition,[5]; at 0.5 µM,8.11% (inactive) and 6.08% (inactive)
same,inhibition,"[5]; measured here: combo with BGB IC20, at 0.5 µM",13.6% and -6.3%
same,inhibition,"[5]; measured here: combo with cisplatin IC20, at 0.5 µM",-5.13% and 23.3%
same,inhibition,[6]; at 0.5 µM,-14.2% (inactive)
same,inhibition,"[6]; cisplatin combination, at 0.5 µM",-20.2% and 4.87%
same,inhibition,"[6]; cisplatin combination, at 5 µM",-328% and -22.3%
same,inhibition,"[6]; measured here: BGB IC40 combination 0.05 uM, at 0.05 µM",-15.2% and 5.81%
same,inhibition,"[6]; single agent, at 5 µM",-15.6% and -14.8%
same,inhibition,[7]; at 0.5 µM,-23.5% (inactive) and -3.9% (inactive)
same,inhibition,"[7]; cisplatin combo, at 5 µM",-47.1% and 18.7%
same,inhibition,"[7]; measured here: BGB IC40 combination, at 0.05 µM",-10.4% and 1.16%
same,inhibition,[7]; [9],-40.4% and 9.59%
same,inhibition,"[7]; single agent, at 5 µM",-15.2% and -21.3%
same,inhibition,[8]; at 0.5 µM,9.99% (inactive) and 6.3% (inactive)
same,inhibition,"[8]; measured here: with BGB IC20 combination, at 0.5 µM",-15.9% and 0.601%
same,inhibition,"[8]; measured here: with cisplatin IC20 combination, at 0.5 µM",21.7% and 9.15%
same,inhibition,"[8]; single agent, at 0.05 µM",-9.98% and 9.98%
same,inhibition,"[8]; single agent, at 5 µM",-24.6% and 24.3%
